Whole data set: some 35,000 sequences, median “fluorescence intensity (a.u.)” near 10,000, cut for the highest 2% near 52,000. The full list was thinned out, with the highest values kept by preference.

This test addresses T1, OsWOX13 (Oryza sativa, UniProt Q5QMM3 1-267).
T1 sequence: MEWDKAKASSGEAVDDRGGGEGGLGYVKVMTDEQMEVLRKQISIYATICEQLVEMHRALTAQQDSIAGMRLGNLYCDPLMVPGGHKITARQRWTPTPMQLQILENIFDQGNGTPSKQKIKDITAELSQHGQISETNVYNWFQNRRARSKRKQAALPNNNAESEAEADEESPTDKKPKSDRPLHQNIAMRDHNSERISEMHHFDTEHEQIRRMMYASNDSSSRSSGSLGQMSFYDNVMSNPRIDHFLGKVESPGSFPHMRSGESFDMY
The experiment in a line: protein-binding microarray (RPBM); PBS, 2% BSA, 51.3 ng/ul salmon testes DNA, 50 uM zinc acetate, 200 nM TF, 25 C, 1 h; high values mean tight binding. Particulars: protein: recombinant; tags: N-terminal polyhistidine and DsRed monomer fusion (pET32a); label: CyDye5-dUTP incorporated in the synthesized complementary strand; 3' TTTTT single-stranded linker to array surface; dsDNA, one strand shown. In outline:
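A custom Agilent array was converted to double-stranded form by primer extension with Cy5-dUTP and blocked with 2% BSA. Protein at 200 nM in PBS with 2% BSA, salmon testes DNA and 50 µM zinc acetate was applied for 1 h at 25 °C, followed by washing. The proteins were polyhistidine–DsRed N-terminal fusions of transcription factors, expressed in E. coli BL21-CodonPlus and Ni–NTA-purified. The binding signal is per-feature fluorescence intensity (arbitrary units) from an Axon 4000B scanner.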
As to “ATTGGTCCATTAGCACGTGATTAATTAAGTATTTGCTATTCGGAGTCACCTAGTGCAG”, the binding signal is 11200 fluorescence intensity (a.u.).
Take “TTAATTATTGTGAGTAATAGATTAACGACACACGTGTTGACGGAGTCACCTAGTGCAG”: the binding signal was 23300 fluorescence intensity (a.u.).
Turning to “CCTCTTGATTGATTGCTCGGTCGACTGATTGCTTCTTACACGGAGTCACCTAGTGCAG”, the binding signal was 65000 fluorescence intensity (a.u.).
In the case of “CAGATAATTAGCTACCTGTTTAATAGATCATCTTGATCATCGGAGTCACCTAGTGCAG”, the binding signal was 53400 fluorescence intensity (a.u.).
To “TATATGGATTAACAGATAATTAGCAGCGGGGTTAGCAAAACGGAGTCACCTAGTGCAG” belongs 21000 fluorescence intensity (a.u.).
To “AAGGTTGTTAATTACAAACCATGTTTCGTACTACAACTCTCGGAGTCACCTAGTGCAG” belongs 4580 fluorescence intensity (a.u.).
With “CACATTGACCAAAATTTAATGTTTGTTTCCTACTAGTGTGCGGAGTCACCTAGTGCAG” the figure was 4440 fluorescence intensity (a.u.); with “TGTAACTATTATATAAATTGGCTATTAAGTTTGACTATAGCGGAGTCACCTAGTGCAG”, 17800 fluorescence intensity (a.u.).
As for “ATATTGATTGATTGGTTATTCGCAAGAAACATGACTGTTCCGGAGTCACCTAGTGCAG”, the binding signal was 63800 fluorescence intensity (a.u.).
Regarding “TAAATTGGCTATTACATTAGTTATAAATGATTTGGAGCTACGGAGTCACCTAGTGCAG”, the binding signal was 34400 fluorescence intensity (a.u.).
As to “CATGACATCGTCATTGACCGTGTCATCGTCAAGATGGATGCGGAGTCACCTAGTGCAG”, the binding signal is 4420 fluorescence intensity (a.u.).
On to “GAGATAGAGATAATAGAAAGATTAAACAAGATTCGATAGACGGAGTCACCTAGTGCAG”, for which the binding signal is 3590 fluorescence intensity (a.u.).
Take “CACCAGTGATCTTATAATTGTAAATTTTGATCCAAGATTCCGGAGTCACCTAGTGCAG”: the binding signal was 3800 fluorescence intensity (a.u.).
“ATCTATAATTAGATTGATATGATTATCTTGTGTACAACAACGGAGTCACCTAGTGCAG”: the binding signal is 37800 fluorescence intensity (a.u.).
Turning to “GAAGTTTAATTATCATAAGATTGTGATGGTTATGTATGGTCGGAGTCACCTAGTGCAG”, the binding signal was 31700 fluorescence intensity (a.u.).
With “TCCATTGATTGAGGAATAGTGCCAGCTTTAGATTTGCTCCCGGAGTCACCTAGTGCAG”, the binding signal was 53400 fluorescence intensity (a.u.).
With “CAGTTAATTGAGTTGATGGCCACTCCTCTGCTGCTCGTCGCGGAGTCACCTAGTGCAG” the figure was 60700 fluorescence intensity (a.u.).
As to “AGCTTTTCAGACTGAAAATGTAATAGACAACCTTATCAGACGGAGTCACCTAGTGCAG”, the binding signal is 3810 fluorescence intensity (a.u.).
In the case of “CCGTGATTAGCGACATTGCTGTGTGCAACGTTTGTTCCTTCGGAGTCACCTAGTGCAG”, the binding signal is 37600 fluorescence intensity (a.u.).
As for “AGTGATTATAATATTGTTCACAAATTTACAAACCTCTCATCGGAGTCACCTAGTGCAG”, the binding signal is 36700 fluorescence intensity (a.u.).
Take “GAGAGAGAGATCAGCACATGATTGATTAAATATTAGCTTACGGAGTCACCTAGTGCAG”: the binding signal was 19100 fluorescence intensity (a.u.).
Regarding “AGCAAAATTAACACCGCAATTTGAGCCGGTTACTTCTTTCCGGAGTCACCTAGTGCAG”, the binding signal is 4830 fluorescence intensity (a.u.).
As for “GCACAATCATGCTACTAATTACCCTTTTCAACCTATAAATCGGAGTCACCTAGTGCAG”, the binding signal is 11200 fluorescence intensity (a.u.).
On to “TAAATTTGATTCCATTTCCGTTGCCTGTTCATTTCGTCGACGGAGTCACCTAGTGCAG”, for which the binding signal was 6090 fluorescence intensity (a.u.).
Take “AAAAGAAGTTAATTATAATTAATTGTGATAAGAGGATAGACGGAGTCACCTAGTGCAG”: the binding signal is 29400 fluorescence intensity (a.u.).
With “TCATCAGTTAATTAATACATGCATATTATATTATATAGGGCGGAGTCACCTAGTGCAG” the figure was 20200 fluorescence intensity (a.u.); with “CACCATTATTGCCAATTATCCTTGCTTGCGTGGTAGAGTACGGAGTCACCTAGTGCAG”, 26200 fluorescence intensity (a.u.).
Turning to “TGTTTTACCCTGATTGCGTGAAGTGAAACTATTATTCAGGCGGAGTCACCTAGTGCAG”, the binding signal is 3550 fluorescence intensity (a.u.).
With “GAACCTTTTGATTGATTCTCGTCCTACACGCTTGAAGGCGCGGAGTCACCTAGTGCAG” the figure was 38200 fluorescence intensity (a.u.).
For the sequence “ATTCGTAACCACTTAATTACCCATTTATCCCCTTCTGATTCGGAGTCACCTAGTGCAG”, the binding signal was 10600 fluorescence intensity (a.u.).
For “CGAAGATTGAGTCCTTTGAAGCCGAGCTCTCCATGGCCATCGGAGTCACCTAGTGCAG”, the binding signal is 17100 fluorescence intensity (a.u.).
On to “CGGGTTTGATTTGATTTGATTTTGATTTTGATTTGCTTCTCGGAGTCACCTAGTGCAG”, for which the binding signal is 53400 fluorescence intensity (a.u.).
With “GACCAACGGTGATTATTAACATGATCTATATCTATCTATCCGGAGTCACCTAGTGCAG”, the binding signal is 5820 fluorescence intensity (a.u.).
To “ACTTAATTATGTTGTGGTTAATTAGCCCCGAAATGGTCGTCGGAGTCACCTAGTGCAG” belongs 52900 fluorescence intensity (a.u.); to “TTCGATCCTGACTGGAATTGGATGCCTAGTTTGCCTTGCCCGGAGTCACCTAGTGCAG”, 4190 fluorescence intensity (a.u.).
With “TATGAATGCATTATGATTACTATTTGCTAATCATAAGTGGCGGAGTCACCTAGTGCAG”, the binding signal was 11000 fluorescence intensity (a.u.).
Consider “GTAAATTGTTTACTATCGAATGTACATGCTATATATATTGCGGAGTCACCTAGTGCAG”, for which the binding signal is 20400 fluorescence intensity (a.u.).
As to “TAAGTTTTAATTGAAATTTTGTTCACAAATACTCCAAATCCGGAGTCACCTAGTGCAG”, the binding signal was 11900 fluorescence intensity (a.u.).
With “ATGTTGATTGTCTAAAATCACAGATTTAGCACATTATCGACGGAGTCACCTAGTGCAG” the figure was 29800 fluorescence intensity (a.u.); with “TATAATTATTAATAATTAATTAATTATATATTAATTATTTCGGAGTCACCTAGTGCAG”, 26700 fluorescence intensity (a.u.); with “TAATAATTAGTGATTAATTATCCTGACCATTGATTCAACACGGAGTCACCTAGTGCAG”, 48300 fluorescence intensity (a.u.).
For “GGACAGATTAACTATCACTTAATTTCAGGTTTCCATGTATCGGAGTCACCTAGTGCAG”, the binding signal was 22700 fluorescence intensity (a.u.).
